These results are taken from paper PMC11062922 (Nature Chemical Biology, 2023).

What all share (set-up): species or system human, MV4-11 + K-562 + COLO205 + SK-N-BE2 + OVCAR-8
One assay deals with MYLK3. As to conditions: read-out: apparent Kd, n = 1.
For the next assay, the system named is PLK4. Conditions: read-out: apparent Kd, n = 1.
In the next assay the test system is CDK7. Conditions: read-out: apparent Kd, compound concentrations: 100 nM and 1000 nM (sheet 'Samples'), n = 1.
For another assay, the system named is ERCC2. Conditions: read-out: apparent Kd, compound concentrations: 100 nM and 1000 nM (sheet 'Samples'), n = 1.
The next assay concerns FER. Conditions: read-out: apparent Kd, compound concentrations: 100 nM and 1000 nM (sheet 'Samples'), n = 1.
The subject of the next assay is PIP4K2C. As to conditions: read-out: apparent Kd; compound concentrations: 100 nM and 1000 nM (sheet 'Samples'), CATDS: 1.61438790686462E-2; n = 1.
The next assay has as its system PRKAA1. As to conditions: read-out: apparent Kd; compound concentrations: 100 nM and 1000 nM (sheet 'Samples'), CATDS: 2.1062710392343101E-2; n = 1.
The subject of the next assay is PTK2B. Conditions: read-out: apparent Kd, compound concentrations: 100 nM and 1000 nM (sheet 'Samples'), n = 1.
A further assay concerns PTK2. Conditions: read-out: apparent Kd, compound concentrations: 100 nM and 1000 nM (sheet 'Samples'), n = 1.
The subject of another assay is RPS6KA6. Conditions: read-out: apparent Kd, compound concentrations: 100 nM and 1000 nM (sheet 'Samples'), n = 1.
The subject of a further assay is CDKL5. As to conditions: read-out: apparent Kd, n = 1.
The next assay concerns PRKD2. As to conditions: read-out: apparent Kd, n = 1.
The subject of the next assay is LATS1. Conditions: read-out: apparent Kd, n = 1.
In another assay the test system is MARK4. Conditions: read-out: apparent Kd, n = 1.
In a further assay the test system is PRKD3. As to conditions: read-out: apparent Kd, n = 1.
A further assay concerns STK10. Conditions: read-out: apparent Kd, n = 1.
The next assay concerns DYRK1A. Conditions: read-out: apparent Kd, n = 1.
The next assay concerns FLT3. Conditions: read-out: apparent Kd, n = 1.
For a further assay, the system named is PRKCD. As to conditions: read-out: apparent Kd; compound concentrations:100 nM and 1000 nM (sheet 'Samples'); n = 1.
The subject of a further assay is PRKCQ. Conditions: read-out: apparent Kd; compound concentrations:100 nM and 1000 nM (sheet 'Samples'); n = 1.
[1] abbreviates: compound concentrations:100 nM and 1000 nM (sheet 'Samples').

The structures appear in SMILES notation. Read-outs that look alike come from different tables or passages of the source.

In the case of `COc1cc2ncn(-c3cc(OCc4ccccc4S(C)(=O)=O)c(C#N)s3)c2cc1OC` [GSK319347A], the potency estimated from few doses was 1190 nM in the assay on MYLK3 (compound concentrations: 100 nM and 1000 nM (sheet 'Samples'), CATDS: 9.2768404511317695E-2); 1390 nM in the assay with PLK4 (compound concentrations: 100 nM and 1000 nM (sheet 'Samples'), CATDS: 8.6919710650877405E-2).

On to `Cl.Cn1c(=O)c(Cc2ccccc2F)cc2cnc(NC3CCOCC3)nc21` [RO3305377-001], for which the potency estimated from few doses is 380 nM in the assay with CDK7 (CATDS: 3.4029245989281497E-2); 299 nM in the assay on ERCC2 (CATDS: 3.95504986982557E-2); 361 nM with FER (CATDS: 3.5160978159500297E-2); 2170 nM in the assay with PIP4K2C; 613 nM in the assay with PLK4 (compound concentrations: 100 nM and 1000 nM (sheet 'Samples'), CATDS: 2.6104796567006299E-2); 980 nM in the assay on PRKAA1. The potency estimated from few doses in the assay with PTK2B (CATDS: 3.3520584845693903E-2) is 390 nM; in the assay with PTK2 (CATDS: 2.57578339913308E-2), 630 nM; in the assay on RPS6KA6 (CATDS: 2.9562664752210699E-2), 485 nM.

In the case of `NS(=O)(=O)c1ccc(N/N=C2\C(=O)Nc3ccc4ncccc4c32)cc1` [GW305178X], in the assay with CDKL5 (compound concentrations: 100 nM and 1000 nM (sheet 'Samples'), CATDS: 5.21381649539812E-2), the potency estimated from few doses is 867 nM.

Take `O=C1N=C(N[C@H](CO)c2ccccc2)S/C1=C\c1ccc2ncccc2c1` [RO4554339-000]: the potency estimated from few doses with MYLK3 (compound concentrations: 100 nM and 1000 nM (sheet 'Samples'), CATDS: 0.15441229792148201) is 303 nM; in the assay on PRKD2 (compound concentrations: 100 nM and 1000 nM (sheet 'Samples'), CATDS: 0.111650130871897), 671 nM.

In the case of `O=C(Nc1n[nH]c2nc(-c3ccccc3O)ccc12)C1CC1` [SB-711880], the potency estimated from few doses in the assay with CDKL5 (setting [1]) is 1450 nM; in the assay on LATS1 (setting [1]), 1030 nM; in the assay with MARK4 (setting [1]), 1680 nM; in the assay with MYLK3 (setting [1]), 219 nM; in the assay on PLK4 (setting [1]), 867 nM; with PRKD2 (setting [1]) it was 712 nM. For the same compound, the potency estimated from few doses in the assay on PRKD3 (setting [1]) was 570 nM; in the assay with STK10 (setting [1]), 1200 nM.

`O=C1N=C(NCCc2ccccc2Cl)S/C1=C\c1ccc2ncccc2c1` [RO4498484-000]: the potency estimated from few doses in the assay on CDKL5 (compound concentrations: 100 nM and 1000 nM (sheet 'Samples'), CATDS: 6.1493092563951302E-2) was 1600 nM; in the assay on DYRK1A (compound concentrations: 100 nM and 1000 nM (sheet 'Samples'), CATDS: 8.1161352179904903E-2), 673 nM; in the assay with FLT3 (compound concentrations: 100 nM and 1000 nM (sheet 'Samples'), CATDS: 6.2849399961882796E-2), 1470 nM.

On to `CN[C@H](C#Cc1c(F)ccc2c1/C(=C/c1[nH]ccc1OC)C(=O)N2)CO.Cl` [RO0283049-001], for which the potency estimated from few doses in the assay on CDKL5 (compound concentrations: 100 nM and 1000 nM (sheet 'Samples'), CATDS: 0.200980885548627) was 17.8 nM; with FLT3 (compound concentrations: 100 nM and 1000 nM (sheet 'Samples'), CATDS: 0.132856529197414), 31.3 nM; in the assay with LATS1 (compound concentrations: 100 nM and 1000 nM (sheet 'Samples'), CATDS: 5.43155260129227E-2), 134 nM; with MYLK3 (compound concentrations: 100 nM and 1000 nM (sheet 'Samples'), CATDS: 2.9648763968158898E-2), 504 nM.

Regarding `CCn1c(-c2nonc2N)nc2cncc(Br)c21` [SB-738004], the potency estimated from few doses in the assay on DYRK1A (setting [1]) was 717 nM; with FLT3 (setting [1]), 1190 nM; in the assay with PRKCD, 649 nM; with PRKCQ it was 2390 nM.

Turning to `Cn1cc(C2=C(c3ccc(OC[C@@H](O)CO)cc3)C(=O)NC2=O)c2ccccc21` [RO3208546-000], the potency estimated from few doses is 768 nM in the assay with CDK7 (CATDS: 4.6127698813653598E-2); 559 nM in the assay with ERCC2 (CATDS: 5.3996089618989399E-2); 590 nM in the assay on FER (CATDS: 5.24891250459407E-2); 996 nM with PTK2B (CATDS: 4.1151087302781601E-2); 918 nM with PTK2 (CATDS: 4.2596941934388698E-2); 626 nM in the assay with RPS6KA6 (CATDS: 5.0913712031047997E-2).

For `Cl.Nc1nc(-c2ccc3c(c2)C(=Cc2cc(Br)c(O)c(Br)c2)C(=O)N3)cs1` [GW407323A], the potency estimated from few doses in the assay on CDKL5 (compound concentrations: 100 nM and 1000 nM (sheet 'Samples'), CATDS: 9.5267986760985093E-2) was 73.7 nM; with DYRK1A (compound concentrations: 100 nM and 1000 nM (sheet 'Samples'), CATDS: 7.6450134498411204E-2), 110 nM; with MARK4 (compound concentrations: 100 nM and 1000 nM (sheet 'Samples'), CATDS: 2.9036597376729201E-2), 1630 nM; in the assay on MYLK3 (compound concentrations: 100 nM and 1000 nM (sheet 'Samples'), CATDS: 0.25523575381679198), 17.2 nM; in the assay on PRKD2 (compound concentrations: 100 nM and 1000 nM (sheet 'Samples'), CATDS: 3.4430997277348899E-2), 812 nM; in the assay with PRKD3 (compound concentrations: 100 nM and 1000 nM (sheet 'Samples'), CATDS: 3.1520603000909302E-2) it was 1130 nM.

For `NS(=O)(=O)c1ccc(N/N=C2\C(=O)Nc3ccc(-c4cnco4)cc32)cc1` [GW276655_KCGS], the potency estimated from few doses in the assay on MYLK3 (setting [1]) is 988 nM.

Take `O=C1N=C(NCCc2cccs2)S/C1=C\c1ccc2ncccc2c1` [RO4508348-000]: the potency estimated from few doses in the assay with DYRK1A (compound concentrations: 100 nM and 1000 nM (sheet 'Samples'), CATDS: 0.139481417923777) was 734 nM; with FLT3 (compound concentrations: 100 nM and 1000 nM (sheet 'Samples'), CATDS: 0.15045749947439399), 638 nM.

In the case of `CC(C)N1CC(=O)N(C)c2cnc(Nc3cccc(S(=O)(=O)CCN4CCOCC4)c3)nc21` [BI00009348], the potency estimated from few doses with STK10 (compound concentrations: 100 nM and 1000 nM (sheet 'Samples'), CATDS: 5.40109770146803E-2) is 1450 nM.

Take `COc1cccc(C2=C(c3c(C)n(C)c4ccccc34)C(=O)NC2=O)c1` [RO3300167-000]: the potency estimated from few doses in the assay with LATS1 (compound concentrations: 100 nM and 1000 nM (sheet 'Samples'), CATDS: 7.6284475672850502E-2) was 1700 nM; in the assay with MARK4 (compound concentrations: 100 nM and 1000 nM (sheet 'Samples'), CATDS: 8.0513919134026293E-2), 1480 nM; in the assay with PRKD2 (compound concentrations: 100 nM and 1000 nM (sheet 'Samples'), CATDS: 8.0855416148342393E-2), 1470 nM; in the assay with PRKD3 (compound concentrations: 100 nM and 1000 nM (sheet 'Samples'), CATDS: 7.4607672697658597E-2), 1800 nM.

Consider `CCn1c(-c2nonc2N)nc2cncc(C(=O)N3CC[C@H](N)C3)c21.Cl` [SB-772077-B], for which the potency estimated from few doses with DYRK1A (setting [1]) is 1520 nM; in the assay on PRKCD, 843 nM.

Regarding `Nc1nccc(-c2ccc3c(N)n[nH]c3c2)n1` [GSK1034945A], the potency estimated from few doses in the assay with DYRK1A (setting [1]) is 117 nM; in the assay on MARK4 (setting [1]), 1790 nM; in the assay on MYLK3 (setting [1]) it was 65.5 nM; in the assay on PRKD2 (setting [1]) it was 2030 nM; in the assay with STK10 (setting [1]), 1120 nM.
